In all, about 390,000 compounds went through this assay and about 4,000 (1%) were called active. Roughly 7% stayed inconclusive and do not appear here. The sample holds actives, similar compounds and a random draw of the others, so the mix is not that of the screen. A number with no mark means an inactive call. Calls follow the shape of the dose curve; as a rule, active = well fitted inhibition curve with a large enough effect; inconclusive = small, poorly fitted or top-dose-only effect, or another doubt; inactive = no such curve, though single readings can be large or run the other way.
These molecules were tested against DNA polymerase iota (Homo sapiens) (UniProt Q9UNA4) (assay: qHTS for Inhibitors of Polymerase Iota). Settings: Pol iota fluorescent replication assay, 10 min; series mostly up to 115 µM; activity, negative = inhibition: at the top concentration.
Chain of DNA polymerase iota (Homo sapiens) (Q9UNA4 whole entry, looked up): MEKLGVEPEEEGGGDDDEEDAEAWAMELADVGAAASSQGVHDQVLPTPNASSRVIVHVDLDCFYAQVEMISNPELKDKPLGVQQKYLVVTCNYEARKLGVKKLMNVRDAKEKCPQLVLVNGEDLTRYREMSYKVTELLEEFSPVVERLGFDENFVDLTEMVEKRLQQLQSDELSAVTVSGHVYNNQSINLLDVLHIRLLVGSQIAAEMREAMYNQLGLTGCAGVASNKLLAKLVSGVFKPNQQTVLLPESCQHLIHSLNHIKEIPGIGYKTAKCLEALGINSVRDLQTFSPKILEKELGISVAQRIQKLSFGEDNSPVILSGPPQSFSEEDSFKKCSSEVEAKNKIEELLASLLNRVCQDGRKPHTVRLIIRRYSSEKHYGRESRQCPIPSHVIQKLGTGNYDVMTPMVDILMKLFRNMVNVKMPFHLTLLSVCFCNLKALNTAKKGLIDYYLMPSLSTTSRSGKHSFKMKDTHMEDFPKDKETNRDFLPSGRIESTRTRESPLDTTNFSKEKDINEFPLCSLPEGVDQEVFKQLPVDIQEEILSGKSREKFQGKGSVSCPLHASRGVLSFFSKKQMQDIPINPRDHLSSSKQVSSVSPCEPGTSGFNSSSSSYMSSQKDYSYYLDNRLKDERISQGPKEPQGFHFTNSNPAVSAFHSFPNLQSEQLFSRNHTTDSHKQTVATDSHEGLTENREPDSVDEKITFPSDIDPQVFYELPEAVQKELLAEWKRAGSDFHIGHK
In short: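 Pol iota at 10 nM preincubated 15 min with compounds at room temperature; reaction started with fluorescent substrate, 50 nM final. Fluorescence read kinetically at 0 and 10 min; buffer-only wells as negative control.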
Potency is read from the fitted curve at half-maximal effect.

Compared with `CN(c1ccccc1)S(=O)(=O)c1ccc(Cl)c(C(=O)OCC(=O)N2CCOCC2)c1`, `O=C(COC(=O)c1cc(S(=O)(=O)N2CCOCC2)ccc1Cl)NCCc1ccccc1` is lower in “activity, negative = inhibition” value: 166% for the first, 45.3% for the second.

First: O=C(CCCOc1ccccc1)NCc1ccco1
Second: Cn1c(N)c(C(=O)COC(=O)c2ccccc2NCc2ccco2)c(=O)n(C)c1=O
The “activity, negative = inhibition” value of the first is lower: 13.6% for the first, 15.1% for the second.

Going from `Cc1cccc(C)c1NC(=O)COC(=O)c1ccccc1O` to `O=C(COC(=O)c1ccccc1C(=O)N1CCN(c2ccccc2)CC1)NCc1ccccc1`, the “activity, negative = inhibition” value rises from 86.2% to 151%.

Going from `O=S(=O)(NCc1ccco1)c1cnc(Cl)c(Cl)c1` to `COc1ccc(CCNC(=O)COC(=O)c2cnc(Cl)c(Cl)c2)cc1`, the “activity, negative = inhibition” value rises from -22.2% to 28%.

First: CN1CCN(C(CNC(=O)c2ccccc2F)c2ccc3c(c2)OCO3)CC1 (stereo not drawn)
Second: Cc1ccc(Cl)cc1N1CCN(C(=O)c2cccn3c(=O)c4cc(Cl)ccc4nc23)CC1
The “activity, negative = inhibition” value of the first is lower: 28.1% for the first, 34.6% for the second.

Going from `Cc1ccc(OCCSc2nc(C)c(Cc3ccccc3)c(=O)[nH]2)cc1` to `Cc1cccc(Cc2c(C)nc3nc(SCc4ccccc4Cl)nn3c2C)c1`, the “activity, negative = inhibition” value falls from 14.1% to 1.69%.

Going from `Cc1ccc(CCNC(=O)c2ccc3c(c2)N(Cc2cc(C)ccc2C)C(=O)c2ccccc2S3=O)cc1` (stereo not drawn) to `Cc1ccc(CCNC(=O)c2ccc(CNS(=O)(=O)c3ccc(C)cc3)cc2)cc1`, the “activity, negative = inhibition” value rises from -18.7% to 3%.

Compared with `CCCn1c2ccccc2c2cnn(CC(=O)N3CCCC(C(=O)OCC)C3)c(=O)c21` (stereo not drawn), `CCOC(=O)c1c(S(=O)(=O)N2CCCC(C(=O)NCc3ccc(F)cc3)C2)c(C)n(CC)c1C` (stereo not drawn) is higher in “activity, negative = inhibition” value: 2.71% for the first, 6.16% for the second.

Going from `CCOC(=O)N1CCc2c(sc3c2c(=O)n(-c2ccc(CC)cc2)c(=O)n3C)C1` to `Cc1ccc(NC(=O)Cn2c(=O)n(-c3ccccc3)c(=O)c3c4c(sc32)CCCC4)cc1`, the “activity, negative = inhibition” value falls from 35.1% to 1.6%.

Going from `O=C(NCc1ccccc1)c1cccc(NC(=O)N2CCSc3ncccc32)c1` to `Cc1c(NC(=O)Cc2ccccc2)cccc1-c1nc2cccnc2s1`, the “activity, negative = inhibition” value falls from 16.8% to 11.6%.

Going from `O=C(Nc1ccccc1Cl)N1CCC(CN2CCCCC2)CC1` to `O=C(Nc1ccccc1Cl)N1CCC(CN2CCCC2)CC1`, the “activity, negative = inhibition” value falls from -15.7% to -25.7%.

Compared with `Cc1ccc(-c2nn3c(=O)cc(CN4CCN(S(=O)(=O)c5ccc(Cl)cc5)CC4)nc3s2)cc1`, `O=C(CCc1nc(CN2CCN(S(=O)(=O)c3ccc(Br)cc3)CC2)no1)N1CCCCC1` is higher in “activity, negative = inhibition” value: -15.6% for the first, 10.5% for the second.

First: CC(=O)c1cc(C#N)c(SCC(=O)Nc2nccs2)nc1C
Second: Cc1cc(NC(=O)CSc2ncc(C(=O)Nc3ccc(Cl)cc3)c(=O)n2C)no1
The “activity, negative = inhibition” value of the first is higher: 33.6% for the first, -8.21% for the second.

Going from `N#Cc1ccsc1NC(=O)CN1CCCCC1` to `Cc1ccc(NC(=O)Cn2cnc3nc4c(cc3c2=O)CCCC4)cc1Cl`, the “activity, negative = inhibition” value falls from 4.32% to -12.5%.

Going from `COc1ccc(CCN2C(=O)c3oc4cc(C)cc(C)c4c(=O)c3C2c2ccccc2F)cc1OC` (stereo not drawn) to `Cc1cccc(-n2c(SCC(N)=O)nc3c(oc4ccccc43)c2=O)c1`, the “activity, negative = inhibition” value rises from 23.2% to 36.3%.

First: CC1(C)N=C(SCc2ccccc2Cl)c2ccccc2N1
Second: CN(C)c1nccc(NCc2ccccc2)c1C#N
The “activity, negative = inhibition” value of the first is lower: -1.22% for the first, 18.2% for the second.

Going from `Cc1ccc(-c2nnc(SCC(=O)NCc3ccccc3)nc2-c2ccc(C)cc2)cc1` to `CC(C)(C)c1ccc(C(=O)NCc2nnc(SCC(=O)N3CCCc4ccccc43)n2-c2ccccc2)cc1`, the “activity, negative = inhibition” value rises from 8% to 16.9%.

Going from `CSc1n[nH]c(-c2ccco2)n1` to `COc1ccc(Cn2c(=O)[nH]c3cc(C(=O)N4CCN(C(=O)c5ccco5)CC4)ccc3c2=O)cc1`, the “activity, negative = inhibition” value rises from -17.7% to 36.2%.

Going from `CCOC(=O)c1scc(-c2ccc(C)cc2)c1S(=O)(=O)Nc1cc(C)ccc1C` to `CCOc1ccc(-c2nonc2NC(=O)c2oc3ccc(CC)cc3c2C)cc1`, the “activity, negative = inhibition” value rises from -26.6% to -15%.

Compared with `COc1cc(Cl)c(C)cc1NC(=O)CCc1nc2cccnc2n1Cc1cccs1`, `CCC(=O)Nc1cccc(C(=O)OCc2cc(=O)n3nc(CC)sc3n2)c1` is higher in “activity, negative = inhibition” value: -4.61% for the first, 22.1% for the second.

Compared with `Cc1ccc(S(=O)(=O)N2CCN(S(=O)(=O)N3CCOCC3)CC2)cc1`, `CC1(C)CC(=O)C(N=Nc2ccc(S(=O)(=O)N3CCCCCC3)cc2)=C(O)C1` is higher in “activity, negative = inhibition” value: -16.2% for the first, 9.92% for the second.

Going from `CC(C)(C)c1ccc(C(=O)C[n+]2cccc3cc(Cl)ccc32)cc1` to `CCOc1ccc(CNC(=O)C2CCN(c3nnc(-n4cccc4CNc4ccc(C)cc4)s3)CC2)cc1OC`, the “activity, negative = inhibition” value falls from 25.7% to -0.133%.

First: O=C(COc1ccccc1F)OCc1cc(=O)n2nc(C3CCCCC3)sc2n1
Second: Cc1ccc(OCC(=O)OCc2cc(=O)n3nc(C4CC4)sc3n2)cc1C
The “activity, negative = inhibition” value of the first is lower: 10.5% for the first, 29.3% for the second.

In the case of `CCCCc1nn2c(=O)cc(COC(=O)c3cccc(NC(=O)COc4ccccc4)c3)nc2s1`, the “activity, negative = inhibition” value is reported as 16.1%.

With `CN(c1ccccc1)S(=O)(=O)c1ccc(Cl)c(C(=O)OCC(=O)NCc2ccco2)c1` the Potency was 44.7 µM (active).
`O=C(COC(=O)c1ccccc1O)NCc1ccco1` was tested, and the Potency was 35.5 µM (active).
For `Cc1cc(C(=O)OCC(=O)NCc2ccco2)c(C)n1-c1ccccc1`, the Potency was 22.4 µM (active).
For `O=C(COC(=O)c1cnc(Cl)c(Cl)c1)NCc1ccco1`, the Potency was 17.8 µM (active).
With `O=C(Nc1ccccc1Cl)/C(Cl)=C(\Cl)S(=O)c1ccccc1` (stereo not drawn) the Potency was 12.6 µM (active).
In the case of `Cc1csc(SCC(=O)Nc2sccc2C#N)n1`, the Potency is reported as 22.4 µM (active).
With `c1ccc(CSc2nnc(-c3ccco3)c(-c3ccco3)n2)cc1` the Potency was 7.94 µM (active).
With `Clc1ccccc1CSc1nnc(-c2ccco2)c(-c2ccco2)n1` the Potency was 14.1 µM (active).
With `O=C1CCCC(O)=C1N=Nc1ccc(S(=O)(=O)N2CCOCC2)cc1` the Potency was 35.5 µM (active).
With `N#Cc1c(N2CCCCC2)nc(N)c2c(N)nc(SCC(=O)O)cc12` the Potency was 7.08 µM (active).
`CC(C)(C)c1ccc(C(=O)C[N+]2(C)CCCc3ccccc32)cc1` (stereo not drawn) was tested, and the Potency was 79.4 µM (active).
With `CC(C)n1cnc2c(NCc3ccccc3)cc(OCC3CCN(C)CC3)cc21` the Potency was 3.16 µM (active).
With `COc1ccc(OCC(=O)Nc2cccc(C(=O)OCc3cc(=O)n4nc(C)sc4n3)c2)cc1` the Potency was 89.1 µM (active).
With `Cc1ccc(OCC(=O)OCc2cc(=O)n3nc(C4CC4)sc3n2)cc1` the Potency was 89.1 µM (active).
For `Oc1cc(O)c2c(c1)OC(c1ccc(O)c(O)c1)C(O)C2` (stereo not drawn), the Potency was 79.4 µM (active).

For `N#Cc1c(C(F)(F)F)cc(-c2cccs2)nc1N1CCCCC1`, the “activity, negative = inhibition” value was -6.85% [at 58.9 µM].

— PubChem BioAssay AID588590 (National Center for Advancing Translational Sciences (NCATS), 2011)
